From PubChem BioAssay (EPA / NIEHS)
Activity calls are given as the source filed them. The calls were made as follows: active = hit-call score of the fitted dose curve at least 0.9, where 1 is the maximum; inactive = score below 0.9.

The compounds below were run on TIMP metallopeptidase inhibitor 1 (TIMP1), TIMP1 (gene 7076) (assay: BSK_hDFCGF_TIMP1: BioMAP Diversity Plus: hDFCGF Assay for TIMP metallopeptidase inhibitor 1 (TIMP1) Biomarker Activity (AID 2283062)). Details: primary human foreskin fibroblasts; actives raise or lower the signal.
Experimental: BSK_hDFCGF is a cell-based, multiplexed-readout assay that uses foreskin fibroblast, a human skin primary cell, with measurements taken at 24 hours after chemical dosing in a 96-well plate.BSK_hDFCGF_TIMP1 is an assay component measured in the BSK_hDFCGF assay. It measures TIMP-1 antibody related to regulation of gene expression using ELISA technology.Data from the assay component BSK_hDFCGF_TIMP1 was analyzed into 1 assay endpoint. This assay endpoint, BSK_hDFCGF_TIMP1, was analyzed with bidirectional fitting relative to DMSO as the negative control and baseline of activity. Using a type of binding reporter, gain or loss-of-signal activity can be used to understand changes in the signaling as they relate to the gene TIMP1. Furthermore, this assay endpoint can be referred to as a primary readout, because this assay has produced multiple assay endpoints where this one serves a signaling function. To generalize the intended target to other relatable targets, this assay endpoint is annotated to the protease inhibitor intended target family, where the subfamily is metalloproteinase inhibitor.
The levels of cell surface (or secreted, indicated by the prefix "s") biomarker endpoints were measured by ELISA. Overt cytotoxicity to cells in confluent adherent cultures (all systems other than the BT system) was assessed by measuring total protein levels using sulforhodamine B (SRB) staining in parallel cultures at the time of biomarker measurements, indicated as SRB endpoints. For proliferation assays for adherent cell types, individual cell types are cultured at sub-confluence and relative cell numbers quantified by SRB staining at time points optimized for each system (48 h: 3C and CASM3C systems; 72 h: BT and HDF3CGF systems; 96 h: SAg system). SRB was performed by staining cells with 0.1% SRB after fixation with 10% TCA and reading wells at 560 nm.Viability and proliferation of PBMC (T cells) was quantified by Alamar Blue reduction for the SAg and BT systems. For PBMC viability (referred to as PBMC Cytotoxicity within the assay endpoint names), cells were plated (75,000/well in a 96-well plate) and then chemical samples added for 1 h before addition of activators, SEB and TSST-1 (20 ng/mL final concentration each). Cells were incubated for 90 h. Then, Alamar Blue (20 uL/well) (Invitrogen, Cat DAL1100) was added for 6 h, and the plates were read with a fluorescence microplate reader at 546/580 nm (excitation/emission). For PBMC proliferation, cells were plated and activated as above but incubated for only 16 h prior to addition of Alamar Blue. Plates were read after 6 h.
In the case of COc1ccc(S(=O)(=O)N2C(=O)[C@@](c3ccccc3OC)(N3C[C@H](O)C[C@H]3C(=O)N(C)C)c3cc(Cl)ccc32)c(OC)c1, the outcome is reported as “inactive”. For COc1cc(C=O)ccc1O, the outcome was “inactive”. With O=C(N[C@@H](Cc1ccccc1)[C@@H](O)C(=O)N1C[C@@H](O)[C@@H](O)C1)c1cc2cc(Cl)ccc2[nH]1 the outcome was “inactive”. In the case of CCCCCCCCCCCCCCCCCC(=O)O, the outcome is reported as “inactive”. For CC(=O)OCCOCCOCCOC(C)=O, the outcome was “inactive”. For NCCO, the outcome was “inactive”. With Cc1ccc(C)c(O)c1C the outcome was “inactive”. CN1CCN(Cc2cc(-c3ccc4[nH]c(=O)oc4c3)co2)[C@@H](c2ccc(F)cc2)C1 was tested, and the outcome was “inactive”. In the case of CC1(C)NC(=O)NC1=O, the outcome is reported as “inactive”. CC1(C)CC(N=C=O)CC(C)(CN=C=O)C1 (stereo not given) was tested, and the outcome was “inactive”. In the case of CCCCc1ccc2c(n1)[C@@H](c1ccc(OC)cc1C[C@H](C)C(=O)O)[C@H](C(=O)O)[C@H]2c1ccc2c(c1)OCO2, the outcome is reported as “inactive”. For CCCCN(CCCC)CCCC, the outcome was “inactive”. With O=C(O)Cc1ccccc1Nc1c(Cl)cccc1Cl the outcome was “inactive”. For Cc1ccc(N(C)C)cc1, the outcome was “inactive”. With NS(=O)(=O)c1cc2c(cc1Cl)NCNS2(=O)=O the outcome was “inactive”. In the case of CCCCCCCCCCCC(=O)OC, the outcome is reported as “inactive”. In the case of Nc1ccc(S(=O)(=O)c2ccc(N)cc2)cc1, the outcome is reported as “inactive”. In the case of O=c1c(O)c(-c2ccc(O)c(O)c2)oc2cc(O)cc(O)c12, the outcome is reported as “inactive”. With CCCCCCCC=O the outcome was “inactive”. In the case of Cc1nc(C)nc(N2C[C@@H](C)N(c3ccnc([C@@H](C)O)n3)[C@@H](C)C2)n1, the outcome is reported as “inactive”. For Cc1ccc2ncccc2c1, the outcome was “inactive”. With OC[C@@H](O)[C@@H](O)[C@H](O)[C@H](O)CO the outcome was “inactive”. For Cc1ccc(C)c(C)c1, the outcome was “inactive”. In the case of CC(C)(C)c1cc(O)c(C(C)(C)C)cc1O, the outcome is reported as “inactive”. For CN[C@H]1CC[C@@H](c2ccc(Cl)c(Cl)c2)c2ccc(S(N)(=O)=O)cc21, the AC50 was 31.4 µM (active). For C1CCC(SSC2CCCCC2)CC1, the outcome was “inactive”. For O=[N+]([O-])C(CO)(CO)CO, the outcome was “inactive”. In the case of COc1ccc2c(c1)c(CC(=O)O)c(C)n2C(=O)c1ccc(Cl)cc1, the outcome is reported as “inactive”. With CCCCCCC(=O)OCC the outcome was “inactive”. For Cc1ccc(C(C)C)c(O)c1, the outcome was “inactive”. FC(F)(F)C(F)(F)C(F)(F)C(F)(F)C(F)(F)C(F)(F)CCI was tested, and the outcome was “inactive”. For Cc1cccc(C)c1O, the outcome was “inactive”. In the case of CCCCCCCCCCC, the outcome is reported as “inactive”. CCCCCCCCCCCCCO was tested, and the AC50 was 13.1 µM (active). In the case of C[Si]1(C)O[Si](C)(C)O[Si](C)(C)O[Si](C)(C)O1, the outcome is reported as “inactive”. In the case of Oc1ccc2ccccc2c1N=Nc1ccccc1, the outcome is reported as “inactive”. For c1cc(-c2ccncc2)ccn1, the outcome was “inactive”. COCCOC[C@H](CC1(C(=O)NC2CCC(C(=O)O)CC2)CCCC1)C(=O)Oc1ccc2c(c1)CCC2 (stereo not given in full) was tested, and the outcome was “inactive”. In the case of Cc1oc(-c2ccccc2)nc1CCOc1cccc2c1ccn2CCC(=O)O, the outcome is reported as “inactive”. CC(=O)OC/C=C(\C)CCC=C(C)C was tested, and the outcome was “inactive”.
